Results published in PubChem BioAssay AID2782 (National Center for Advancing Translational Sciences (NCATS), 2010).
Inconclusive results are not listed. The source made the active and inactive calls. Calls come from the whole dose curve; as a rule, active = well fitted inhibition curve with a large enough effect in the polarisation, with a control signal flat (not every such curve was filed as active); inconclusive = small, poorly fitted or top-dose-only effect, or effect the other way, or a change in a side signal; inactive = no such curve, though single readings can be large or run the other way; the % refers to the polarisation.

Assay: Confirmation of Inhibitors Targeting the Menin-MLL Interaction in MLL Related Leukemias: Competition With Texas Red Labeled MLL-derived Mutant Peptide
Details: fluorescence polarization, Texas Red MLL peptide displacement; series mostly up to 94.6 µM
Method in brief: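 Hits from the primary screen were retested: compounds were incubated 1 hr at ambient with 200 nM menin, 50 nM Texas Red mutant peptide and 25 nM fluorescein wild-type peptide (Tris pH 7.5, BSA-supplemented buffer), then fluorescence polarization was read.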
Potency is the fitted concentration of half-maximal effect.

Potency, active:
O=C(COC(=O)c1ccc(NS(=O)(=O)c2cccs2)cc1)Nc1nc2c(F)c(F)c(F)cc2s1 14.2 µM
NS(=O)(=O)c1ccc(NC(=O)c2ccc(S(=O)(=O)N3CCc4ccccc43)cc2)cc1 20 µM
CCCC(c1nnnn1Cc1ccco1)N1CCN(C2CCCC2)CC1 (configuration not stated) 79.4 µM
O=C(Nc1nnc(-c2ccccc2SCc2ccccc2)s1)Nc1ccccc1F 22.4 µM
O=C(CSc1nnc(-c2c[nH]c3ccccc23)o1)c1ccc(-c2ccccc2)cc1 35.5 µM
CN(C)CCCOc1ccc2c(c1)Sc1ccccc1CC2=O 141 µM
CN(C)c1ccc(C2CC(=O)C=C(Nc3ccccc3N)C2)cc1 (configuration not stated) 63.2 µM
Cc1cc2[nH]c3c(c[n+](C)c4ccccc34)c2cc1C 56.4 µM

Potency, inactive:
CCc1nn(C)c2c(=O)c(=O)c2n(C)[nH]1
CCc1ccccc1NC(=O)COc1cccc(-n2cnnn2)c1
CCN1C(=O)c2ccccc2S(=O)(=O)c2ccc(C(=O)NCCCN(CC(C)C)CC(C)C)cc21
O=C(NNCS(=O)(=O)O)c1ccncc1
N=c1oc2ccccc2cc1-c1nc(-c2ccc(Cl)cc2)cs1
Cc1cc2c(c(=O)n1Cc1ccccc1)C1O[C@](c3ccsc3)(Cc3cc(C#N)ccc31)O2
CCCN(CCC)CCCNC(=O)c1cc2c(=O)[nH]c3ccccc3c2s1
COc1cc(SC)ccc1C(=O)Nc1cccc(C2OCCCO2)c1
C[N+]1(CCNC(=O)/C=N/O)CCCCC1
CCCCn1c(SCC(=O)NCc2ccc(OC)c(C(=O)O)c2)nc2cc(S(N)(=O)=O)ccc21
CC(c1ccncn1)N(C)Cc1nc(-c2ccc(C(F)(F)F)cc2)no1 (configuration not stated)
CN1CCN(CC(=O)Nc2ccc(S(=O)(=O)N(C)C)cc2)CC1
COc1cc(OC)c2ccc(=O)oc2c1C(CCN1CCOCC1)c1ccc(N(C)C)cc1 (configuration not stated)
CCCc1nc2c(=O)[nH]c3ccccc3c2o1
COc1ccc(N(CC(=O)NC2CC3CCC2C3)S(=O)(=O)c2ccc(C)cc2)cc1OC (configuration not stated)
CN1[C@H](CC(=O)c2ccccc2)CCC[C@H]1C[C@@H](O)c1ccccc1
CCOc1ccccc1N(CC(=O)Nc1ccccc1C(=O)N1CCCC1)S(C)(=O)=O
COc1cccc(OC)c1NC(=O)CN1CCN(C)CC1
O=C(NCC1CCCO1)c1ccc(OC2CCN(C(=O)C3CC3)CC2)cc1 (configuration not stated)
CCCC(=O)NC(c1ccccc1Cl)c1ccc2cccnc2c1O (configuration not stated)
O=C(CCN1CCN(c2ccc([N+](=O)[O-])cc2)CC1)c1ccc(Cl)cc1
COc1cc(O)c(C(=O)c2ccccc2)cc1O
O=C1CCNc2c(Cl)cc(Cl)cc21
Cc1ccc(NC(=O)C(C)N2C(=O)c3ccccc3C2=O)c(C)c1 (configuration not stated)
